High-throughput results (PubChem BioAssay)
In the library only some 19% were active in any assay of this set; here they are far more common.
TDP1 cell noCPT = qHTS for Inhibitors of human tyrosyl-DNA phosphodiesterase 1 (TDP1): qHTS in cells in absence of CPT; Potency, µM (doses to about 46.2 µM), without a hit: at the top dose activity change, negative = growth inhibition, usual class: inhibitors; 420,000 compounds, 15% hits; DT40 Tdp1-/- hTDP1 cells, no CPT, ATP luminescence, 48 h; further: potency means the concentration at half of the fitted maximal effect; nearly all actives have a fitted effect of over 55% in size
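Readout: luminescence from CellTiter-Glo after 30 min in the dark at RT. Cells: DT40 Tdp1-/- with stable hTDP1, 400/well. Exposure: compounds alone, ≥48 hr, 37 °C.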
HT1080 IDH1KD tx = HT-1080 IDH1 knockdown cell toxicity (counter line) | HT-1080 IDH1 knockdown viability, ATP luminescence, 48 h | 360,000 compounds, 2% hits | Potency, µM (top dose mostly 46.1 µM), for inactives: at the highest dose activity, negative = toxicity, actives largely listed as cytotoxic;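 further: potency means the concentration at half of the fitted maximal effect; 0% = DMSO wells and -100% = cell-free medium wells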
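Viability of IDH1-knockdown HT-1080 fibrosarcoma cells was assessed by CellTiter-Glo after 48 h at 37 °C with titrated compound; concentration-effect curves were classified by fit quality and response size.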
HT1080NT lethal = kills 2HG-producing HT-1080-NT fibrosarcoma cells. AID 686970. 360,000 compounds, 1.6% hits. Potency, µM (series often up to 46.1 µM), for the others: top-dose activity, negative = less viability, usual class: cytotoxic. HT-1080-NT fibrosarcoma viability, CellTiter-Glo ATP luminescence, 48 h;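 further: NT is the 2HG producing partner of a matched IDH1 knockdown line; potency means the concentration at half of the fitted maximal effect; 0% = DMSO-treated cells and -100% = media-only wells without cells; nearly all actives have a fitted effect of over 55% in size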
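750 cells/well, RPMI + 5% FBS; 2 h settle, compound pin-transfer, 48 h at 37 degrees C. CellTiter-Glo 10 min RT, luminescence. Normalized to DMSO and media-only wells.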
IL1B secr inh = inhibitors of inflammasome signaling (IL-1 beta secretion); activity change, % at 57.5 µM; THP-1 LPS/ATP IL-1B secretion, AlphaLISA, 16 h; active compounds read low; 360,000 compounds, 4.7% hits; in the data active means activity change below about -50%; inconclusive means mostly about -30% to -49%
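THP-1 cells pretreated 1 hr with compounds (up to 57.5 uM final), then stimulated with LPS (250 ng/mL final) plus ATP (1.25 mM final); secreted IL-1B measured by AlphaLISA after 16 hr, decreased signal indicating inhibition.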
DT40 TDP1 CPT = DT40-hTDP1 cell growth loss with CPT; chicken DT40 Tdp1-/-;hTDP1 cells + 20 nM CPT, ATP luminescence, 48 h; Potency, µM (series often up to 46.2 µM), without a hit: at the top dose activity change, negative = growth inhibition, hits mostly inhibitors; 420,000 compounds, 12% hits; further: potency means the concentration at half of the fitted maximal effect; nearly all actives have a fitted effect of over 55% in size
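Chicken DT40 Tdp1-/- cells complemented with human TDP1, 400 cells/well, exposed to compounds plus 20 nM camptothecin for at least 48 h at 37 C; viability read as ATP content by CellTiter-Glo luminescence.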
* marks the source's active call; other numbers are inactive results; ? = inconclusive; nt = no result shown; ! = not active in a repeat; [ ] = another dose, or the depositor's remark. Unless noted, the call rests on the fitted dose curve; in most records, active means well fitted curve in the direction sought with a large enough effect; inconclusive means small, poorly fitted or top-dose-only effect, or another doubt; inactive means no such curve, though single readings can be large; an effect the other way counts as inactive or inconclusive. Unless noted, on the % scale 0 is the no-effect control and ±100 the full control effect.

SMILES	TDP1 cell noCPT	HT1080 IDH1KD tx	HT1080NT lethal	IL1B secr inh	DT40 TDP1 CPT
CCCCCCn1c(O)c(C=NC2CCN(Cc3ccccc3)CC2)c(=O)[nH]c1=O	10.3µM*	-3.8%	-5.2%	-27.6	20.6µM*
CCN(CC)C(=O)c1ccc(NC(=O)COc2ccc([N+](=O)[O-])cc2Cl)cc1	20.6µM*	-0.3%	-5.7%	-6.4	?
COc1ccc(C(=O)CC(c2ccc(OC)c(OC)c2)c2c(O)c3ccccc3oc2=O)cc1OC (configuration not stated)	-19.0%	-7.5%	-0.5%	14.3	12.4%
COc1ccccc1-n1c(-c2ccccc2F)nc2ccccc2c1=O	?	-14.0%	-9.8%	-2.9	?
COc1cccc(CN2CCN(C(=O)Cc3ccccc3OC)CC2)c1	-28.0%	-1.1%	-0.5%	-7.0	0.4%
CC(=O)Nc1ccccc1C(=O)OCC(=O)c1ccc2c(c1)OCCO2	-2.0%	12.9%	11.0%	8.8	4.9%
CSc1ccc(C(=O)C(C)(C)N2CCOCC2)cc1	-27.1%	3.0%	13.0%	-5.6	3.7%
Cc1ccc(CN(C)C(=O)c2cccc(S(=O)(=O)N3CCN(c4ccccc4)CC3)c2)cc1	14.6µM*	-25.7%	-6.4%	?	?
CC(Cc1ccc(OCC(=O)O)cc1)NCC(O)c1cccc(Cl)c1 (configuration not stated)	-12.3%	nt	nt	nt	-3.6%
O=C(Nc1ccccc1Cl)OC1CN2CCC1CC2 (configuration not stated)	?	-15.8%	-11.5%	-24.5	-15.4%
CCC(Oc1cc(Cl)ccc1Cl)C(=O)N1CCC2(CC1)OCCO2 (configuration not stated)	-12.3%	0.4%	15.2%	-7.6	-24.3%
COc1cccc(C(c2nnnn2C2CCCC2)N2CCC3(CC2)C(=O)NCN3c2ccccc2)c1OC (configuration not stated)	14.6µM*	?	?	?	?
C=C(C)C1CNC(C(=O)O)C1CC(=O)O (configuration not stated)	1.1%	nt	nt	nt	-0.8%
c1ccc2c(c1)CN(Cc1ccc3c(c1)OCO3)Cc1cnnn1-2	10.3µM*	-10.6%	-5.0%	12.8	?
CCN(CC)CCCN=Cc1c(O)n(CCc2ccc(F)cc2)c(=O)[nH]c1=O	-23.1%	5.1%	4.3%	-14.0	-4.5%
COc1ccc(C2C(C#N)=C(N)Oc3c2c(=O)oc2ccccc32)cc1Cn1cc([N+](=O)[O-])cn1 (configuration not stated)	-1.2%	8.6%	13.9%	-12.0	-13.2%
O=C(NCc1ccccc1)N1CCc2c(sc3c2CCCC3)C1c1ccccc1 (configuration not stated)	16.4µM*	nt	nt	nt	?
CC1CC2(C)C(CCC3C2CCC2(C)C(OP(=O)(N4CC4)N4CC4)CCC32)CC1=O (configuration not stated)	?	4.2%	23.8%	9.5	?
c1ccc(P(c2ccccc2)c2ccccn2)cc1	5.17µM*	-15.7%	?	27.7	5.17µM*
CC(C)(C)NC(=O)NC(=O)CN1CC=C(c2ccccc2)CC1	13µM*	-1.5%	-3.4%	-5.2	16.4µM*
COc1ccc(C(CNC(=O)c2ccc3c(c2)CCC3)N(C)C)cc1 (configuration not stated)	?	-13.8%	-27.9%	-10.3	?
CCN(CC)S(=O)(=O)c1ccc(C(=O)NC2CN3CCC2CC3)cc1 (configuration not stated)	17.7%	-1.1%	4.2%	-0.5	-2.6%
CC(=O)c1c(O)cc2c3c1OC(C)(C)C1CCC(C)(CC31)O2 (configuration not stated)	13µM*	-3.8%	-0.5%	2.0	20.6µM*
COc1ccccc1N1CCN(Cc2ccc(SC)cc2)CC1	20.6µM*	-2.2%	-3.7%	-6.0	16.4µM*
CC(=O)Nc1ccccc1OC(=O)N(C)C	-2.0%	11.2%	11.5%	16.9	4.2%
SMILES	TDP1 cell noCPT	HT1080 IDH1KD tx	HT1080NT lethal	IL1B secr inh	DT40 TDP1 CPT
O=C1CN=C(c2ccc(Br)cc2)c2c(sc3c2CCCC3)N1CCN1CCCCC1	5.8µM*	-3.4%	?	?	10.3µM*
C[C@]12N[C@@H](Cc3ccccc31)c1ccccc12	-14.4%	nt	nt	nt	-1.4%
O=C(Cc1ccc(Cl)c(Cl)c1)Nc1cccnc1	?	-11.0%	-1.7%	-5.6	-18.7%
CC(C)(C)C(=O)OCC12CCC(O1)C1(C)C(=O)OCC21 (configuration not stated)	-4.8%	27.1%	28.5%	7.5	-5.2%
O=[N+]([O-])c1ccc(N2CCCC(C(F)(F)F)C2)c2ccncc12 (configuration not stated)	9.2µM*	?	?	17.9	13µM*
COc1ccc(CC2c3cc(OC)c(OC)cc3CCN2C)cc1OC (configuration not stated)	23.1µM*!	-5.4%	-4.1%	-14.7	18.4µM*!
O=C1CC(c2ccc(C(F)(F)F)cc2)c2c(c3ccccc3oc2=O)O1 (configuration not stated)	-1.6%	nt	nt	nt	19.3%
CC1=CP(=O)(Oc2ccc([N+](=O)[O-])cc2)CC1 (configuration not stated)	-2.8%	3.7%	-0.3%	1.0	-22.8%
CCCc1[nH]nc2c1C(c1ccc(OC)c(Cn3nnc4ccccc43)c1)C(C#N)=C(N)O2 (configuration not stated)	?	3.8%	1.4%	1.5	25.9µM*
Cc1ccc(NC(=O)c2cnc3sc(N4CCOCC4)nn3c2=O)cc1N(C)C	20.6µM*	nt	nt	nt	14.6µM*
COc1ccccc1CN1CCN(Cc2ccc(Cl)cc2)CC1	20.6µM*	2.0%	-2.9%	-2.7	-19.8%
CC(C)C[C@@H]1CN(CCCC[C@H]2CNC(=O)C(=O)N2CCC2CCCCC2)C(=O)C(=O)N1CCC1CCCCC1	-24.0%	8.7%	-13.1%	-13.8	-21.3%
O=C(/C=C/c1ccccc1)NCCc1cnc[nH]1	?	-4.9%	4.0%	8.4	-11.0%
CC(Cc1ccccc1Sc1ccccc1O)N(C)C (configuration not stated)	11.6µM*	?	?	-5.8	?
COc1ccc(CCN(C)Cc2ccncc2)cc1OC	-17.1%	11.6%	17.9%	18.3	-12.7%
